Unmarked numbers belong to inactive results. Inconclusive results are not listed. Entries that show only a call come without a potency. The source made the active and inactive calls. Unless noted, calls follow the shape of the dose curve; as a rule, active = well fitted curve in the direction sought with a large enough effect; inconclusive = small, poorly fitted or top-dose-only effect, or another doubt; inactive = no such curve, though single readings can be large; an effect the other way counts as inactive or inconclusive.

Assay [1] deals with Cytochrome P450 2C9 (Homo sapiens) (UniProt P11712). In words: qHTS Assay for Inhibitors and Substrates of Cytochrome P450 2C9 (AID 883). Also: nearly all actives have a fitted effect of over 60% in size. Also: potency is read from the fitted curve at half-maximal effect. The procedure, abridged:
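Turnover of Luciferin-H (100uM, KM) by 10nM human CYP2C9 was measured over 60 min at 37C with NADPH regeneration; inhibitors and some substrates reduce luminescence. Data normalized to sulphaphenazole 57uM.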
On the technique in general: qHTS replaces the single test concentration by a dilution series.

Assay [2] can be described thus: qHTS Assay for Identification of Small Molecule Antagonists for NFkB Signaling Pathway (AID 895; active = well fitted inhibition curve with a large enough effect in the signal ratio, with a control signal flat, not every such curve was filed as active; the % refers to the signal ratio; also: potency is read from the fitted curve at half-maximal effect). Summed up:
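Beta-lactamase reporter read-out (460 and 530 nm emission ratio, 405 nm excitation, 2 hrs substrate loading RT) after 5 hr stimulation with 10 pM TNF alpha in compound-treated NFkB-bla ME-180 cells in low-serum medium.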

The target in assay [3] is Cytochrome P450 3A4 (Homo sapiens) (UniProt P08684). In words: qHTS Assay for Inhibitors and Substrates of Cytochrome P450 3A4 (AID 884). Also: nearly all actives have a fitted effect of over 50% in size. Also: potency is read from the fitted curve at half-maximal effect. Summed up:
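20 nM human CYP3A4 with 25 uM Luciferin-PPXE (at KM) in 200 mM KPO4, preincubated 10 min with compound; NADPH regeneration started a 60 min RT reaction. Luciferin detected by luminescence, normalized to 57 uM ketoconazole as full inhibition.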

For assay [4] the target is unchanged. In words: qHTS Assay for Activators of Cytochrome P450 3A4 (AID 885). Also: nearly all actives have a fitted effect of over 65% in size. Summed up:
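20nM CYP3A4 + 25uM Luciferin-PPXE (=KM), 200mM KPO4; cpd 10 min RT; NADPH regen, 60 min RT; stop w/ detection buffer, 20 min; luminescence. Normalized to 57 uM ketoconazole.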

In assay [5] the target is ATP-dependent 6-phosphofructokinase (Trypanosoma brucei brucei) (UniProt O15648). In words: qHTS Assay to Find Inhibitors of T. brucei phosphofructokinase: hit validation (AID 492961).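 Also: luminescence reports ADP formed as PFK phosphorylates fructose-6-phosphate with ATP.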 The procedure, abridged:
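Measures ADP output of PFK (1.25 nM) at 0.1 mM ATP, 0.5 mM F6P, pH 8.0 TEA buffer with 5 mM MgCl2. No-enzyme wells define full inhibition; uninhibited enzyme wells define zero.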

The target of assay [6] is Ubiquitin carboxyl-terminal hydrolase 1 (Homo sapiens) (UniProt O94782). In words: Inhibitors of USP1/UAF1: Pilot qHTS (AID 504865). Also: nearly all actives have a fitted effect of over 35% in size. Also: potency is read from the fitted curve at half-maximal effect.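 As to activity change, negative = inhibition: rhodamine fluorescence freed from ubiquitin-rhodamine substrate followed over time; top concentration of the series differs between compounds.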 The procedure, abridged: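 USP1/UAF1 complex at 1 nM preincubated 15 min at room temperature with compound, then Ub-Rho substrate added at 150 nM final. Fluorescence (480/540 nm) read kinetically in 50 mM HEPES pH 7.8, 0.5 mM EDTA, 1 mM TCEP, 0.1 mg/ml BSA, 0.01% Tween-20.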

A short description of assay [7]: S16 Schwann cell viability assay (CellTiter-Glo assay) (AID 624031).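 Also: native untransfected S16 rat Schwann cells; cellular ATP luminescence as a viability measure; nearly all actives have a fitted effect of over 70% in size.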 Summed up: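 Cells were seeded at 500-750 per well in phenol red-free DMEM with 10% FBS and left overnight. Compounds or DMSO were pinned in, incubation ran 24 h at 37 °C/5% CO2, then CellTiter-Glo reagent was added and luminescence measured.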
Assay [8] is described as follows: S16 Schwann cell PMP22 intronic element beta-lactamase assay (AID 624044; calls by dose curve; also: nearly all actives have a fitted effect of over 15% in size). Summed up:
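Rat S16 Schwann cells with beta-Lac driven by a PMP22 intronic element, compound-treated 24 h at 37 °C. LiveBLAzer FRET B/G read: 460 nm normalized to potassium clavulanate vs DMSO; 535 nm FRET as viability; concentration-effect curves classified.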

Assay [9] can be described thus: qHTS profiling for inhibitors of Plasmodium falciparum proliferation (AID 504749). Also: nearly all actives have a fitted effect of over 60% in size. Also: potency is read from the fitted curve at half-maximal effect. Conditions: P. falciparum in erythrocytes, SYBR Green DNA, 72 h, at 28.7 µM (top of the series). Summed up:
(§1)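 Infected RBCs, 0.3% parasitemia/2.5% Hct final; cpd 72 h, 37 C, 5% CO2; lysis buffer with saponin/triton/SYBR Green I, o/n RT dark; FI 485/535; norm. to artemisinin (0.29 uM) and DMSO.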

The subject of a further assay is 3D7. Described as above. The note with it: P. falciparum in erythrocytes, SYBR Green DNA, 72 h; series mostly up to 28.7 µM. The procedure, abridged:
as §1

A further assay concerns CP191. The description is as above. Conditions: P. falciparum in erythrocytes, SYBR Green DNA, 72 h; series mostly up to 28.7 µM. Summed up: as §1
The test system of the next assay is CP237. The assay is described as above. The note with it: P. falciparum in erythrocytes, SYBR Green DNA, 72 h; series mostly up to 28.7 µM. The procedure, abridged:
as §1

In another assay the test system is CP250. Described as above. Conditions: P. falciparum in erythrocytes, SYBR Green DNA, 72 h; series mostly up to 28.7 µM. The procedure, abridged: as §1
For a further assay, the system named is CP252. The assay is described as above. The note with it: P. falciparum in erythrocytes, SYBR Green DNA, 72 h; series mostly up to 28.7 µM. Summed up:
as §1

The subject of a further assay is Dd2. The assay is described as above. The note with it: P. falciparum in erythrocytes, SYBR Green DNA, 72 h; series mostly up to 28.7 µM. Summed up:
as §1

The subject of the next assay is FAB9. Described as above. Conditions: P. falciparum in erythrocytes, SYBR Green DNA, 72 h; series mostly up to 28.7 µM. The procedure, abridged:
as §1

Another assay concerns HB3. The assay is described as above. Conditions: P. falciparum in erythrocytes, SYBR Green DNA, 72 h; series mostly up to 28.7 µM. The procedure, abridged: as §1
The subject of a further assay is PC49. The assay is described as above. The note with it: P. falciparum in erythrocytes, SYBR Green DNA, 72 h; series mostly up to 28.7 µM. Summed up: as §1

Sequence of Cytochrome P450 2C9 (Homo sapiens) (P11712 whole entry, looked up): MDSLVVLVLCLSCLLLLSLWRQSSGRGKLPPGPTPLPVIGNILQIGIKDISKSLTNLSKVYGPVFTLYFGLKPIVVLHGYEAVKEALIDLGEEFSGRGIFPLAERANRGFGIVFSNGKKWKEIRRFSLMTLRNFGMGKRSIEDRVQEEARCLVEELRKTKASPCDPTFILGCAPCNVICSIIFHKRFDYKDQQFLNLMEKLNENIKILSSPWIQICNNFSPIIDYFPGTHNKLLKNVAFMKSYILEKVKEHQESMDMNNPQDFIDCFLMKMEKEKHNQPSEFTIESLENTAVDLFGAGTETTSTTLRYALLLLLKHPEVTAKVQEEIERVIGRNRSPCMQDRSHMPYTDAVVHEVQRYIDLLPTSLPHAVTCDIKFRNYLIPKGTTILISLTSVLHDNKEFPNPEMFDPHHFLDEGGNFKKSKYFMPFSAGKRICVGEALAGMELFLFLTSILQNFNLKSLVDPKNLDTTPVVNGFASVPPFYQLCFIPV
Sequence of Cytochrome P450 3A4 (Homo sapiens) (P08684 whole entry, looked up): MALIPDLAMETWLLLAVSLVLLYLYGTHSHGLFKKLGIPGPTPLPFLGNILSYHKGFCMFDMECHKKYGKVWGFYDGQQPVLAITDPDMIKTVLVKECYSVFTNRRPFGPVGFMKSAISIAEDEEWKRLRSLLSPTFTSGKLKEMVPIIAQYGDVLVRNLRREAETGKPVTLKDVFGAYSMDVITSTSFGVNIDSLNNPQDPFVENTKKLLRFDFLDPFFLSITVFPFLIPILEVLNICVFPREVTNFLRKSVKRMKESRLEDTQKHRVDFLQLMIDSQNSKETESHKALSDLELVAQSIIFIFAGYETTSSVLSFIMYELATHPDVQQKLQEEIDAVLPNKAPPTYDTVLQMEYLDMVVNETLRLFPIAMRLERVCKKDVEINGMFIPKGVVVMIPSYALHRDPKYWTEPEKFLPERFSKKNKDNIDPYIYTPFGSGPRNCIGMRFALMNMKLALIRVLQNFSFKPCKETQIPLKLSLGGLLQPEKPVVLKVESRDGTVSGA
Sequence of Ubiquitin carboxyl-terminal hydrolase 1 (Homo sapiens) (O94782 whole entry, looked up): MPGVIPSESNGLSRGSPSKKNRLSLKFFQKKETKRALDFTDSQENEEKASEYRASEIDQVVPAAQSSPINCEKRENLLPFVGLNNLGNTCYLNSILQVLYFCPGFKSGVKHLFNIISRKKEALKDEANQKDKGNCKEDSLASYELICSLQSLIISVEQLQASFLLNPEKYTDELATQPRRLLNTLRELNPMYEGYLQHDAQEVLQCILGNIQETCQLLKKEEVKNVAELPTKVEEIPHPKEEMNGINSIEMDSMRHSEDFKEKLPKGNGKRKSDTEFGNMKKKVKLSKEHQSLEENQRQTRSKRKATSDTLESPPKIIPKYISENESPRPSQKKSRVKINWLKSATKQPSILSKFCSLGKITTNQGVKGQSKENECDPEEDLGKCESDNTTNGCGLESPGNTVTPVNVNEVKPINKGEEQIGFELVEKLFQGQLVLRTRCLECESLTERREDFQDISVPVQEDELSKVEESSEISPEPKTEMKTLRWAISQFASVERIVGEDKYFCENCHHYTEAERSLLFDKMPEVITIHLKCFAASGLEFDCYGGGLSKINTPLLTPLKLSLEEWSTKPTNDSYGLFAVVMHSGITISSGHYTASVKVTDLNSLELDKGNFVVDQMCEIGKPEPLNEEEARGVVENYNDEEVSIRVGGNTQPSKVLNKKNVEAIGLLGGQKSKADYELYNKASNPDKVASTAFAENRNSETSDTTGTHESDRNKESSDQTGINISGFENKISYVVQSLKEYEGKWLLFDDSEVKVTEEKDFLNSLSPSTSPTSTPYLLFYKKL
Sequence of ATP-dependent 6-phosphofructokinase (Trypanosoma brucei brucei) (O15648 whole entry, looked up): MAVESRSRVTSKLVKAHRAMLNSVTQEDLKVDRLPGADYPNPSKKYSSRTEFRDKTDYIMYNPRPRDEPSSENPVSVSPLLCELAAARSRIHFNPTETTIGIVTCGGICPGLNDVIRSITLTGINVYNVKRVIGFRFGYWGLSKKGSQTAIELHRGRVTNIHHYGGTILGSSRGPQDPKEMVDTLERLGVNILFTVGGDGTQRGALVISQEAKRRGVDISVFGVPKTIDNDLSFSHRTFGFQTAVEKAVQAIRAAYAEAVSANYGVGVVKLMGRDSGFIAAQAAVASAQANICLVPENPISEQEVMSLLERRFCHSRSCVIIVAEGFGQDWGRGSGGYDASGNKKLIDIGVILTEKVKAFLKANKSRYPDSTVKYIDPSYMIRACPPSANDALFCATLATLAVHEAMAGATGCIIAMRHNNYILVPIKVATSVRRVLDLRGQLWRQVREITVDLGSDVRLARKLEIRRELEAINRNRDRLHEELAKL

Consider `Cc1ccc(NC(=[OH+])c2cc3ccccc3cc2O)c(C)c1.Cc1ccc(NC(=[OH+])c2cc3ccccc3cc2O)c(C)c1.[Ni]`, for which, in [1], the Potency was 3.16 µM (active).

As for `C[C@@]12CC[C@H]3[C@@H](CC=C4C[C@H](OS(=O)(=O)O)CC[C@]43C)[C@H]1CCC2=O`, in assay [2], the Potency entry was “inactive”.

Regarding `C[C@]12CC[C@H](O)C[C@@H]1CC[C@H]1[C@H]2CC[C@]2(C)[C@H](C(=O)CO)CC[C@@H]12`, in assay [2], the Potency entry was “inactive”.

Consider `C#CCN[C@@H](C)Cc1ccccc1`, for which the Potency result in assay [3] is “inactive”.

As for `COc1cc2c(cc1OC)[C@]13CC[N@+]4(C)CC5=CCO[C@H]6CC(=O)N2[C@@H]1[C@@H]6[C@@H]5C[C@]34O`, the activity change, positive = activation in assay [4] is -28.5% [at 11.4 µM].

For the compound `C[C@@]12CC[C@H]3[C@@H](CCC4=C(O)C(=O)CC[C@]43C)[C@H]1CCC2=O`, in assay [2], the Potency entry is “inactive”.

On to `C[C@@H]1O[C@H]1P(=O)(O)O`, for which, in [1], the Potency entry was “inactive”.

For `COc1ccc2c(c1)[C@]13CCCC[C@@H]1[C@H](C2)NCC3`, in [4], the Potency result is “inactive”.

With `COc1ccc2c(c1O)-c1cccc3c1[C@H](C2)N(C)CC3`, in assay [2], the Potency entry was “inactive”.

As to `CN1C[C@@H](CS(=O)(=O)N(C)C)C[C@H]2c3cccc4c3c(cn4C)C[C@@H]21`, the Potency result in assay [2] is “inactive”.

For the compound `NC[C@H](O)c1cc(O)c(O)cc1F`, the Potency result in assay [2] is “inactive”.

For the compound `COc1ccc2c3c1O[C@@H]1C(=O)CC[C@@]4(O)[C@@H](C2)N(CC2CC2)CC[C@]314`, the Potency result in assay [4] and in assay [2] was “inactive” each time.

For the compound `C[C@]12CC[C@H](O)CC1=CC[C@@H]1[C@H]2CC[C@]2(C)C(=O)CC[C@H]12`, the Potency result in [2] is “inactive”.

Regarding `CC(C)C[C@H](NP(=O)(O)O[C@@H]1O[C@@H](C)[C@@H](O)[C@@H](O)[C@H]1O)C(=O)N[C@@H](Cc1c[nH]c2ccccc12)C(=O)O`, the Potency result in assay [2] was “inactive”.

Turning to `CCCN1CC[C@@H]2c3cc(O)ccc3CC[C@H]21`, in assay [2], the Potency result was “inactive”.

Take `C[C@@]12CC[C@H]3[C@@H](CC[C@@H]4C[C@H](O)CC[C@]43C)[C@H]1CC[C@H]2O`: the Potency entry in assay [4] is “inactive”.

As to `C[N+]1(C)C2CC(OC(=O)C(CO)c3ccccc3)CC1[C@@H]1O[C@H]21` (stereo partly specified), the Potency entry in assay [4] and in [2] was “inactive” in each case.

For `N[C@H](Cn1ccc(=O)[nH]c1=O)C(=O)O`, the Potency entry in assay [2] was “inactive”.

On to `CC(C)[C@@]1(NC(=O)[C@H]2C[C@H]3c4cccc5[nH]cc(c45)C[C@@H]3N(C)C2)O[C@]2(O)[C@H]3CCCN3C(=O)[C@H](Cc3ccccc3)N2C1=O`, for which the Potency in [1] was 2.51 µM (active).

Consider `N[C@H](Cn1oc(=O)[nH]c1=O)C(=O)O`, for which the Potency entry in [1] is “inactive”.

Consider `O=C(O)c1cc[c]([Hg][S]c2ncnc3nc[nH]c23)cc1`, for which the Potency in [1] is 1.26 µM (active).

With `Oc1ccc2c3c1O[C@@H]1c4[nH]c5c(c4C[C@@]4(O)[C@@H](C2)N(CC2CC2)CC[C@]314)C[C@]1(O)[C@@H]2Cc3ccc(O)c4c3[C@@]1(CCN2CC1CC1)[C@H]5O4`, the Potency entry in assay [2] is “inactive”.

Turning to `COC(=O)[C@H](N)CCCN=C(N)N[N+](=O)[O-]`, in assay [2], the Potency entry was “inactive”.

On to `C=CCN1CC[C@]23c4c5ccc(O)c4O[C@@H]2/C(=N/NC(=O)c2ccccc2)CC[C@@]3(O)[C@H]1C5`, for which the Potency result in assay [4] was “inactive”.

Take `C[N+]1(C)CCc2cc3c(cc2[C@@H]1[C@@H]1OC(=O)c2c1ccc1c2OCO1)OCO3`: the Potency result in [2] is “inactive”.

As to `N=C(N)SCc1ccc(Cl)c2ccccc12` (tested in a mixture with another compound), the Potency in assay [1] is 3.98 µM (active).

`CC(=O)OCC1=C(C(=O)[O-])N2C(=O)[C@@H](NC(=O)CCC[C@@H](N)C(=O)[O-])[C@@H]2SC1.[Zn+2]`: the Potency result in [2] is “inactive”.

With `O=C(Nc1cc[c]([Sb](=[O])([OH])[OH])cc1)c1ccccc1`, in [1], the activity change, negative = inhibition is 2.5% [at 11.4 µM].

For `CCNC(=O)[C@@H]1O[C@@H](n2cnc3c(N)ncnc32)[C@@H](O)[C@H]1O`, the Potency result in assay [2] is “inactive”.

Consider `O=C1C[C@@H]2OCC=C3CN4CC[C@]56c7ccccc7N1[C@@H]5[C@@H]2[C@H]3C[C@H]46` (tested in a mixture with another compound), for which the call in assay [5], in assay [7] and in assay [8] was inactive. In addition, the Potency entry (in assay [6]; in the assay with 3D7; with CP191; with CP250; in the assay with CP252; in the assay on FAB9) was “inactive” in each case. The Potency result in the assay on HB3 and in the assay with PC49 was “inactive” in each case. Moreover, the activity, negative = inhibition in assay [9] (parasite line A) is -29.7%; in assay [9] (parasite line B), -15.1%. Besides, the Potency in the assay with CP237 is 8.91 µM (active); in the assay on Dd2, 10 µM (active).

Regarding `O=C(O)[C@H]1CCN1`, the Potency entry in [1], in assay [3] and in assay [2] was “inactive” each time.

Consider `CC(=O)[C@@H]1CC[C@H]2[C@H]3CC[C@H]4C[C@@H](O)CC[C@]4(C)[C@@H]3CC[C@]12C`, for which the Potency in [1] is 2 µM (active).

On to `N[C@H](Cn1cc(I)c(=O)[nH]c1=O)C(=O)O`, for which the Potency entry in [1] is “inactive”.

For `C[C@@H]1Cc2cc3c(cc2C(c2ccc(N)cc2)=NN1)OCO3`, in [3], the Potency is 2.51 µM (active).

`CC(=O)c1c(O)c(C)c(O)c(Cc2c(O)c3c(c(C(=O)/C=C\c4ccccc4)c2O)OC(C)(C)C=C3)c1O`: the Potency in assay [1] is 0.631 µM (active); in [3], 6.31 µM (active); in [2] it was 794 nM (active); in [6] it was 79.4 µM (active).

For the origin of these results see PubChem BioAssay (NCATS).
